Laboratory results published in PubChem BioAssay AID1259343 (VanderVen Lab, College of Veterinary Medicine, Cornell …, 2017).
Screen size: about 6,200 compounds; about 2,900 (47%) were called active. So high a share suggests a set chosen from earlier hits. Some of the results follow. Unmarked numbers belong to inactive results. No stated cut-off is given here; in the data, active means inhibition above about 50%; inactive means the rest.

experiment: Mycobacterium tuberculosis growth inhibition, primary screen (AID 1259343); conditions: inhibition: at 10 µM, hits give high values; outcome: 10 uM

Compound | inhibition
Cc1nn(-c2ccccc2)c(N)c1N=Nc1cccc(Cl)c1 | 56% (active)
Cc1oc2nc[nH]c(=O)c2c1C(=O)Nc1ccc(C(C)(C)C)cc1 | 39.2%
COc1ccc(/C=C/CN2CCN(c3cc(-n4cccn4)ncn3)CC2)cc1 | 89.8% (active)
CCc1nc2c(OCCOc3ccc(F)cc3)cccn2c1N(C)C(=O)c1ccccc1F | 45.2%
Nc1nc(Cl)nc2c1ncn2[C@@H]1O[C@H](CO)[C@@H](O)[C@H]1O | 80.5% (active)
O=C1Nc2ccc(Br)cc2C12Nc1ccccc1S2 (stereo not given) | 5.83%
COc1cccc2c1C(=O)c1c(O)c3c(c(O)c1C2=O)C[C@@](O)(C(C)=O)C[C@@H]3O[C@H]1C[C@H](N)[C@H](O)[C@H](C)O1 | 38.2%
Cc1ccc(F)cc1Oc1ccc2c(C3CC3)noc2n1 | 46.9%
O=C(Nc1ccn(-c2ccccc2)n1)C1CCCC1 | 21.5%
Clc1ccc(CSc2nnc(-c3ccco3)o2)c(Cl)c1 | -6.93%
CCCc1nc2oc3ccccc3c(=O)c2c(=O)n1-c1ccc(C)cc1 | -28%
COc1cccc(OCCCOc2ccc(/C=C3\C(=N)N4N=CSC4=NC3=O)cc2)c1 | 88.5% (active)
CCCOc1ccc(Cc2nn[nH]n2)cc1 | 34.6%
O=C(O)c1cncnc1/C=C/c1ccccc1Br | 3.04%
CCc1cc(=O)[nH]c(-n2nc(C)cc2NC(=O)Cc2ccc(OC)cc2)n1 | 101% (active)
COc1ccc(F)c(CN2CCCC(CO)(Cc3cccc(Cl)c3)C2)c1 (stereo not given) | 31%
O=C(NCc1cccc(-c2ncc(-c3ccc(F)cc3)[nH]2)c1)c1cccs1 | 22.9%
Cc1cccc(C(=O)Nc2cc(C3CC3)nn2-c2nc(C)cc(=O)[nH]2)c1 | 100% (active)
Fc1ccc(C2C=C(c3ccccc3)Nc3nc(C(F)(F)F)nn32)cc1F (stereo not given) | 3.02%
Clc1ccccc1C1CCN(Cc2nc(-c3cccs3)no2)C1 (stereo not given) | 96.1% (active)
Cc1nc(C(F)(F)F)ccc1C(=O)NC1CC2CC1C1CCCC21 (stereo not given) | 32.9%
CCCC(C)C(=O)Nc1ccc(-c2nccs2)cc1 (stereo not given) | 89.9% (active)
O=C(CCl)N1CCCc2cc([N+](=O)[O-])ccc21 | 102% (active)
O=C(NC(=S)NCc1ccccc1)C1CCCCC1 | -4.74%
NCCOB(c1ccccc1)c1ccccc1 | 101% (active)
COc1ccnc(CS(=O)c2nc3ccc(OC(F)F)cc3[nH]2)c1OC (stereo not given) | 100% (active)
O=C(Nc1nnc(SCCc2ccccc2)s1)C1CCCCC1 | 3.18%
C=CCSc1nnc(COc2ccccc2)o1 | 95.2% (active)
CC(NCc1nnc(-c2cccc(Br)c2)o1)c1cccc(F)c1 (stereo not given) | -7.48%
COC(=O)c1ccc(CNC(=O)c2ccc3c(c2)OCO3)cc1 | 55.5% (active)
